# Gli-Sufu block = Gli-Sufu pathway antagonists, primary screen, luciferase luminescence, Sufu-KO-LIGHT cells, uHTS; 340,000 compounds, 0.74% hits; inhibition, % at 5 µM; Sufu-KO-LIGHT fibroblasts, Gli luciferase reporter luminescence; AID 588413, 2011;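 active means inhibition above about 55%, limit read from the data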;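 further: 0% = DMSO-treated cells and 100% = wells with medium but no cells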
# Beta cell apopt = inhibitors of cytokine-induced beta cell apoptosis, primary screen, luminescence; protection from apoptosis, % (concentration not given with the values); INS-1E cytokine-induced death, ATP luminescence, 48 h; percent of positive-control rescue, neutral wells zero; 300,000 compounds, 0.8% hits; AID 435005, 2010;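 active means Every replicate reaches about 75%, or at least half do and their mean reaches it too, limit read from the data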;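 further: 0% = cytokine-treated negative control wells and 100% = positive control rescue; higher means more ATP so stronger rescue from cytokine killing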
# CSC inhib = cancer stem cell viability inhibitors, primary screen, luminescence | inhibition, % at 7.5 µM | cancer stem cell-like cells viability | 300,000 compounds, 1.1% hits | AID 2717, 2010; in the data active means inhibition above about 75%; tested in HMLE shEcad cells
# GRIN3A LBD mod = binders of NR3A ligand-binding domain, primary screen, biophysical, differential scanning fluorimetry, uHTS; 340,000 compounds, 2.5% hits; Glutamate receptor ionotropic, NMDA 3A (GRIN3A) ligand-binding domain; NR3A LBD differential scanning fluorimetry, Tm shift; 0% = protein alone, 100% = glycine-bound protein; AID 1259313, 2017; Tm shift relative to glycine control, % at 25 µM;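 active means melting temperature shift of at least 10% of the positive control shift, at one fixed dose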
# Mdm2-MdmX inh = inhibitors of human Mdm2-MdmX association, primary screen, cell-based, luminescence, split luciferase, SaOS-2, uHTS; AID 485346, 2010; inhibition, % at 8 µM; Protein Mdm4 (Homo sapiens) + E3 ubiquitin-protein ligase Mdm2 (Homo sapiens), …; 330,000 compounds, 3% hits; SaOS-2 split-luciferase Mdm2/MdmX complementation;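 active means inhibition of at least 50% at 8 µM in the primary screen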
# MPTP inh = mitochondrial permeability transition pore inhibitors, primary screen, biochemical, isolated mouse mitochondria, absorbance; Ca2+ swelling absorbance, 30 min; inhibition, % at 10 µM; 360,000 compounds, 1.4% hits; AID 602449, 2012;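 active means inhibition of 50% or more, scaled per plate between neutral and stimulator controls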;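 further: 0% = DMSO wells given calcium and 100% = 1 mM EGTA wells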
# * = called active by the depositor; . = no result given. Shown are actives, neighbours in structure and some others; about 6.6% of the full set was active somewhere.
SMILES,Gli-Sufu block,Beta cell apopt,CSC inhib,GRIN3A LBD mod,Mdm2-MdmX inh,MPTP inh
O=C(O)CN1C(=O)/C(=C\c2cc(Br)ccc2OCc2ccccc2Cl)SC1=S,11.0,-0.3,96.5*,1.6,-13.2,2.6
Nc1ccc2nc3c(=O)n(CCc4ccccc4)c(=O)[nH]c3nc2c1,26.1,10.8,76.9*,-2.3,18.0,2.5
N#Cc1cc2cc(Cl)ccc2[nH]c1=O,.,.,.,.,.,-1.3
Cc1ccc(NC(=O)/C=C/c2cccc(C(F)(F)F)c2)cc1,-4.3,0.6,7.1,24.6*,24.1,17.0
COc1ccc(C)cc1NC(=O)CN1C(=O)C(=O)N(C2CCCC2)C1=O,6.8,.,.,-0.4,0.8,0.3
CCCN(CCC)C(=O)C1CCN(c2ccc(S(=O)(=O)N3CCOCC3)cc2[N+](=O)[O-])CC1,9.3,8.6,-2.3,-1.2,16.2,0.4
CC1CCN(c2ccc(C(=O)O)cc2NS(=O)(=O)c2ccc(Br)cc2)CC1,5.3,-6.9,-9.0,-3.3,-9.6,1.8
COc1cccc(NC(=O)C(Sc2nnc(Nc3ccccc3C)s2)c2ccccc2)c1 (stereo unspecified),4.6,-4.8,39.3,11.2*,27.8,5.9
COc1cnc(-c2ccccn2)nc1Sc1ccccc1,10.5,49.8,16.8,-3.6,41.9,-2.9
Cc1onc(-c2c(Cl)cccc2Cl)c1C(=O)NC(=S)Nc1sc2c(c1C(N)=O)CCC(C)C2 (stereo unspecified),-1.2,-3.6,-14.2,30.4*,36.1,2.8
Cc1ccc(NC(=O)c2ccc(CNS(=O)(=O)c3cccc(C(F)(F)F)c3)cc2)cc1,-2.8,-11.8,7.6,11.3*,24.3,0.1
O=C(NC1=C(Nc2ccc(F)cc2)C(=O)c2ccccc2C1=O)c1ccc(Cl)cc1,-1.9,87.0*,30.8,-8.3,6.4,3.7
COC(=O)c1ccc(NC(=O)c2ccc(NC(=O)c3ccco3)cc2)cc1,7.2,-0.1,9.9,25.2*,16.7,0.4
CCOc1ccccc1C(=O)Nc1ccc(NC(=O)c2ccccc2)cc1,-18.7,3.9,7.4,16.9*,14.7,0.3
CCN(CC)S(=O)(=O)c1ccc2[nH]c(=O)cc(C(=O)NCC3CCCO3)c2c1 (stereo unspecified),-3.2,-4.8,0.2,16.8*,6.4,0.2
COc1ccc(NC(=O)CN(C)C(=O)Cc2ccc(S(=O)(=O)N3CCOCC3)s2)cc1,-16.3,-2.7,-7.7,-3.2,0.3,-0.3
CC(=O)Nc1ccc(Nc2nc3ccccc3nc2NS(=O)(=O)c2ccccc2)cc1,-3.6,-1.6,-3.4,4.0,14.1,4.4
O=C(COC(=O)Cc1c(Cl)cccc1Cl)Nc1ccccc1-c1ccccc1,13.9,-3.2,12.0,1.7,13.3,1.0
CC(C)(C)N1C(=O)c2ccccc2NC(=O)C1C(=O)Nc1ccc2c(c1)OCCO2 (stereo unspecified),.,.,.,.,.,0.8
O=C(CSc1nnc(CCCOc2ccc(Cl)cc2Cl)o1)Nc1ccc(C(=O)O)cc1,3.9,0.2,9.1,-11.7,13.4,-0.5
O=C(/C=C/c1cccs1)c1ccc(Br)cc1,-1.3,-5.1,2.2,0.1,-18.8,48.3
COc1ccc2[nH]c(=O)c(CN(CC3CCCO3)C(=S)Nc3ccccc3)cc2c1 (stereo unspecified),15.1,-2.0,6.0,-0.9,12.5,-2.0
Cc1onc(-c2ccc3c(c2)OCO3)c1-c1ccc2[nH]ccc2c1,-9.8,8.2,54.2,-4.8,49.0,0.8
COc1cc(CNCc2cccc3ccccc23)cc(OC)c1,9.6,-1.7,5.8,-3.8,17.8,1.2
COc1ccc(C(=O)NC(=S)Nc2cccc(NC(=O)c3ccco3)c2)cc1[N+](=O)[O-],5.9,5.3,-12.1,11.5*,21.1,1.7
SMILES,Gli-Sufu block,Beta cell apopt,CSC inhib,GRIN3A LBD mod,Mdm2-MdmX inh,MPTP inh
CC(=O)Nc1cn(-c2ccccc2)nc1-c1ccccc1,-0.7,-7.0,-1.8,-1.0,19.3,-0.5
C/C(=N\NC(=O)c1ccc(NS(=O)(=O)c2cccs2)cc1)c1ccc(C(C)(C)C)cc1,6.6,4.9,73.1,14.9*,-3.2,-0.4
COc1ccc(NC(=O)c2cc(C)nc3ccccc23)cc1S(=O)(=O)Nc1ccccc1Cl,-1.7,3.8,7.8,-14.3,16.3,1.1
COc1ccc(NS(=O)(=O)c2cc(NC(=O)c3ccncc3)ccc2N2CCOCC2)cc1,-0.1,-3.4,-23.5,0.3,5.9,0.8
O=C(NCCCn1ccnc1)c1cn(-c2ccccc2)nc1-c1ccc(F)cc1,-13.4,-0.4,-12.0,-0.6,-16.9,-0.1
COc1ccc(S(=O)(=O)Nc2cccc3c2O[C@H](CN(C)C(=O)NC(C)C)[C@@H](C)CN([C@H](C)CO)C3=O)cc1,-3.8,4.6,.,15.7*,-10.7,-0.7
O=C(O)c1ccccc1C(=O)Nc1ccc(S(=O)(=O)Nc2ccc(F)cc2)cc1,3.3,-12.3,-6.8,10.0*,-7.7,-0.1
NC(=O)c1ncc(C(F)(F)F)cc1Oc1cccc(C(F)(F)F)c1,6.2,-6.4,-8.4,10.7*,13.7,-3.9
CCOC(=O)C1=C(CCc2ccccc2)NC(=O)NC1c1ccc(C#N)cc1 (stereo unspecified),-4.0,-5.5,-3.1,-3.2,12.6,-1.5
O=C(CSc1nnnn1C1CCCCC1)Nc1ccc(F)cc1,6.8,-11.7,-4.3,17.6*,14.5,1.0
O=S(=O)(c1ccc(Cl)cc1)N1CCN(Cc2ccncc2)CC1,4.4,-5.2,14.4,-0.9,6.6,-0.7
COc1cc(NC(=O)c2ccnc(N)c2)cc(C(=O)Nc2cccc(C(F)(F)F)c2)c1,0.6,1.2,97.1*,13.5*,23.8,-0.4
CCOC(=O)/C(=N\Nc1cccc(C(F)(F)F)c1)N1CCOCC1,-16.3,-4.0,82.9*,0.5,-10.4,1.2
O=C(CCC(=O)OCC(=O)c1ccc(Br)cc1)NC1CCCCC1,18.8,-10.4,-14.8,10.2*,-13.2,2.1
NC(=S)NN=Cc1nccc2ccccc12,64.5*,.,.,2.2,.,0.4
COc1ccc([C@H]2CC(=O)C=C(c3cc(C)ccc3OC)C2)cc1,1.1,5.3,55.9,-1.4,39.6,-2.5
CC(C)c1ccc(NC(=S)NCCc2c[nH]c3ccccc23)cc1,6.8,2.3,59.2,30.6*,12.1,36.4
Cc1ccc(NC(=O)Cn2nnc(C(=O)Nc3ccc(C)c(C)c3)c2N)cc1,-20.0,1.3,-4.8,-3.9,-9.8,5.9
COc1ccc(C=NN=C2c3ccccc3-c3ccccc32)cc1OC,-2.0,.,.,-6.3,.,0.0
COc1cc2ccccc2cc1C(=O)Nc1ccc(O)cc1,-68.1,8.8,40.2,5.0,-65.6,46.1
NS(=O)(=O)c1ccc(CCNS(=O)(=O)c2ccc3c(c2)NC(=O)CO3)cc1,-6.4,-1.7,0.9,1.7,-5.3,-1.2
CCOC(=O)CN1C(=O)C(C)(C)Oc2ccc(C(=O)Nc3ccccc3OC)cc21,7.2,2.8,1.8,-0.2,-5.6,2.9
Cc1c(Cl)cccc1NC(=S)NCCc1ccccn1,4.2,-5.7,-10.3,1.6,-1.2,-0.1

# Screening data deposited in PubChem BioAssay by several laboratories.
